Rows were chosen to be rich in hits. Some 3.5% of all compounds tested hit in one or more screens of this group.
GPR151 activ: activates the human receptor GPR151 | Q8TDV0 | PathHunter beta-arrestin GPR151 cells, luminescence | activation, % at 11.2 µM | hit rate 1% among 650,000 | AID 1508602; in the data active = activation above about 4.9%
TEAD-YAP block: TEAD-YAP interaction inhibition; HEK-TIYL cells, TEAD-Gal4/YAP UAS-luciferase luminescence; inhibition, % at 9.12 µM; hit rate 1.4% among 640,000; AID 1259422; in the data active = inhibition above about 32%
MITF primary: human MITF inhibition, primary screen. O75030. AlphaScreen MITF homodimerization, bead proximity signal. inhibition, % at 2.6 µM. hit rate 0.91% among 650,000. AID 1259374; in the data active = inhibition above about 50%
FBW7 activator: human FBW7 E3 ligase activation, primary screen; AlphaScreen FBW7–phospho-cyclin E peptide binding, activator screen; hit rate 0.13% among 650,000; AID 1259310; normalized activity (activation), % at 26.1 µM; Q969H0; in the data active = normalized activity above about 1.9%;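 also: purified mutant Fbw7 with reduced substrate affinity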
Target sequence (Q969H0 whole entry, looked up): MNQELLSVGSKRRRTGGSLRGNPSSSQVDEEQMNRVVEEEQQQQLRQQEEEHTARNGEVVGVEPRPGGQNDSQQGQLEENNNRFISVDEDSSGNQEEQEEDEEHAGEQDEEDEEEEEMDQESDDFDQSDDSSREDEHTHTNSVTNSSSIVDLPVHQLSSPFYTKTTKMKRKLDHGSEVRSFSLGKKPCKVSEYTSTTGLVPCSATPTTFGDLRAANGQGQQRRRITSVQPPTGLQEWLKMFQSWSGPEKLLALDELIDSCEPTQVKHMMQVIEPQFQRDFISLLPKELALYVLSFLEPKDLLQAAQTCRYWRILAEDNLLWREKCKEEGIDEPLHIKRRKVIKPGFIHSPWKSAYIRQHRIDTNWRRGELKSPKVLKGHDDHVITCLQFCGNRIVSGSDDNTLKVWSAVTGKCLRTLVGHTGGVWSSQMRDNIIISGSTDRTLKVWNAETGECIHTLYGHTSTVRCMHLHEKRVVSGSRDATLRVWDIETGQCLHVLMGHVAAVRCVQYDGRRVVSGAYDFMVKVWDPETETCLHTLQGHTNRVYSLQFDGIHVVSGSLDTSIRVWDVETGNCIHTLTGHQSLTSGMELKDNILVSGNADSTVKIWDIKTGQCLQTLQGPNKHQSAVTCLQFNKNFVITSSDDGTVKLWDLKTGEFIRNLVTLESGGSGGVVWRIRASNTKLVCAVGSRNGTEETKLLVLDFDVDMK
Each line names hits and unclear results; the compound was inactive in the other large screens; ! = a repeat was not active.

Cc1ccc2sc(-c3ccc(NC(=O)C(C)(C)C)cc3)nc2c1	TEAD-YAP block 36.9
COc1cc2nc(CN3c4ccccc4CC3C)[nH]c(=O)c2cc1OC (configuration not stated)	TEAD-YAP block 48.2
O=C(Nc1ncc(Br)s1)C1CCCN(S(=O)(=O)c2cnc[nH]2)C1 (configuration not stated)	none
COc1ccc(S(=O)(=O)N2CCCc3ccccc32)cc1C	TEAD-YAP block 37.3
COC(=O)c1c(C)oc2ccc(NS(=O)(=O)c3ccc(C)cc3)cc12	TEAD-YAP block 56.2
COc1ccccc1CNC(=O)/C=C/c1ccc(F)cc1	none
CC(C)n1cnc2c(N)nc(-c3cccs3)nc21	none
COCCOC(=O)C1=C(C)NC2=C(C(=O)CC(c3cccs3)C2)C1c1cccs1 (configuration not stated)	none
CC(=O)Oc1cccc2ccc(/C=C/c3cc4c(cc3Cl)OCO4)nc12	none
Cc1nn(C)cc1CNC(=O)CC1C(=O)NCCN1Cc1ccc(-c2ccccc2)cc1 (configuration not stated)	none
Cc1cccc(OC2CCN(C(=O)c3cc(NC(=O)C(=O)N(C)C)ccc3Cl)CC2)n1	none
O=C(CSC1=NC(=O)C(Cc2ccccc2)C(=O)N1)Nc1ccccc1 (configuration not stated)	none
CCC(=O)Nc1ccc(S(=O)(=O)N2c3ccccc3CC2C)cc1 (configuration not stated)	none
N#CC1=C(N)Oc2ccc3ccccc3c2C1c1cccc(F)c1 (configuration not stated)	TEAD-YAP block 55.7
CC(C)(C)NC(=O)NC(=O)COc1ccccc1C#N	TEAD-YAP block 40
Cc1nc2nc[nH]n2c(=O)c1CCC(=O)Nc1ccccc1	none
CC(C)Cc1cc(C(=O)Nc2cccc(O)c2)no1	TEAD-YAP block 87
COc1ccc(CC(=O)Nc2c3c(nn2C(C)(C)C)CSC3)cc1	none
Cn1c2ccccc2c2nnc(N/N=C/c3ccccn3)nc21	TEAD-YAP block 36
CCOC(=O)c1c(NC(=O)C(F)(OC)C(F)(F)F)sc(C(=O)Nc2ccccc2)c1C (configuration not stated)	none
CC(C)N(CCNc1nc(Nc2nc3ccccc3n2C)nc2c1ncn2C(C)C)C(C)C	TEAD-YAP block 43
Cc1n[nH]c(C)c1CCC(=O)N/N=C/c1ccc(Br)cc1	none
Cc1onc(-c2ccccc2)c1C(=O)N1CCN(c2ccc([N+](=O)[O-])cc2Cl)CC1	none
CC(C)(Oc1ccc(Cl)cc1)C(=O)Nc1ncc([N+](=O)[O-])s1	TEAD-YAP block 36
Cc1nc(Nc2nc(-c3ccccc3)cc(=O)[nH]2)nc2ccccc12	none
Cc1c2c(=O)n(-c3nc4ccccc4s3)[nH]c2cc(=O)n1Cc1ccccc1	MITF primary 71
CSc1ccc(/C=C/c2ccc3cccc(O)c3n2)cc1	TEAD-YAP block 34
CCCCc1nc(SCC(=O)Nc2ccccc2OC)n[nH]1	none
CC1(C)CC(=O)c2cnc3c(-c4ccc(Cl)cc4)cnn3c2C1	TEAD-YAP block 57
CCc1c(C(=O)N/N=C/c2ccc(N(CC)CC)cc2O)nnn1-c1nonc1N	TEAD-YAP block 41
CC1=C(C(=O)Nc2ccccn2)C(c2ccsc2)C2=C(CC(C)(C)CC2=O)N1 (configuration not stated)	none
OC(COc1ccc2ccccc2c1)CN1CCN(c2ccccc2F)CC1 (configuration not stated)	none
COc1ccc(OCc2nnc(SCc3ccccc3C)n2N)cc1	none
COc1ccc(CNC(=O)c2cc3c(=O)n4ccccc4nc3s2)cc1	none
COc1cccc2cc(C(=O)Nc3ccc(CC(=O)O)cc3)c(=O)oc12	TEAD-YAP block 72
O=C(COc1ccc(Cl)cc1)Nc1c2c(nn1-c1ccc(Cl)cc1)CSC2	none
O=C(Nc1ccc2c(c1)OCCO2)c1ccccc1F	TEAD-YAP block 41
CCOC(=O)CSc1cc(NCCCOC(C)=O)c([N+](=O)[O-])c2nonc12	none
CCn1ncc(C2=NOC(C(=O)NC3CCCC3)C2)c1C (configuration not stated)	none
NC(=O)N1CCn2c3c(c4cc(C5CCCCC5)ccc42)CCCC31 (configuration not stated)	none
COc1cccc(C(=O)Nc2ccc(CC(=O)O)cc2)c1	TEAD-YAP block 60
Cc1ccc(-c2cccc3cnc(NC4CCC(C(=O)N5CCCC5)CC4)nc23)cn1 (configuration not stated)	TEAD-YAP block 45!
COc1ccccc1NC(=O)Cn1cnc2scc(-c3ccc(C)c(C)c3)c2c1=O	none
N#CC(C#N)C(C#N)(C#N)C1CCC/C(=C\c2ccco2)C1=O (configuration not stated)	MITF primary 80.8
N#Cc1ccsc1NC(=O)c1ccccc1Cl	none
Cc1ccc(Cc2cnc(NC(=O)COc3ccccc3C)s2)cc1	none
CC(C)NCC(O)COc1ccccc1 (configuration not stated)	none
Cc1sc(NC(=O)c2cnccn2)nc1-c1ccc2c(c1)CCN2C(=O)C1CCCCC1	none
O=C1c2ccccc2C(=O)N1Cc1cc(Cl)c2cccnc2c1O	none
O=S1(=O)C=C(Sc2nc3ccccc3s2)c2ccccc21	TEAD-YAP block 61
COc1ccc(OC)c(/C=C2\SC(N)=NC2=O)c1	MITF primary 58
CC(=O)Nc1ccc(Nc2nc(N3CCc4ccccc4C3)ncc2C)cc1	none
N#Cc1c(/N=C/c2ccc(O)c(O)c2)sc2c1CCCC2	TEAD-YAP block 43
OCCC1CCCCN1c1ccnc2c(-c3ccccc3)cnn12 (configuration not stated)	TEAD-YAP block 89
O=C(CSc1cnc2ccccc2n1)c1ccc(F)cc1	TEAD-YAP block 49
COc1cc(-c2nc(Nc3ccc(C)c(Cl)c3)c3ccccc3n2)cc(OC)c1OC	TEAD-YAP block 52
Nc1nc(Nc2ccc(-n3ccnc3)cc2)cc(Nc2ccc3c(c2)OCO3)n1	none
CC(=O)c1ccc(OCc2cc(C(=O)N3CCCCC3CCO)no2)cc1 (configuration not stated)	none
COC1C(O)CC(OC2CC(Oc3cc4cc5c(c(O)c4c(O)c3C)C(=O)[C@@H](OC3CC(OC4CC(OC6CC(C)(O)C(C)C(C)O6)C(O)C(C)O4)C(O)C(C)O3)[C@H]([C@H](OC)C(=O)[C@@H](O)[C@@H](C)O)C5)OC(C)C2OC(C)=O)OC1C (some centres not stated)	TEAD-YAP block 96
CCOc1ccc(/C=C2/C(=O)ON=C2C)cc1Br	MITF primary 54.8
COc1cc(CO)ccc1OCC(=O)NC(C)(C)C	none
CCN(CC)c1nc(Nc2ccc(N3CCOCC3)cc2)nc(N2CCN(Cc3ccc4c(c3)OCO4)CC2)n1	none
O=C(CCNc1c(N2CCCC2)c(=O)c1=O)Nc1ccc(F)c(Cl)c1	none
COc1cc(/C=C2\C(=O)ON=C2C)ccc1O	MITF primary 59.8
